This is part of a sample that, as a whole, favours compounds with a hit. Of some 79,000 tested, about 15% had one in any assay. Values without a mark were called inactive. Activity calls are given as the source filed them. Cut-off read from the data, not from the text of the source: active = growth inhibition above about 70%; inactive = the rest.
Assay: NCI Yeast Anticancer Drug Screen. Data for the rad50 strain (AID 155);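 note: 0% = growth of vehicle-only cultures of the same strain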
Conditions: S. cerevisiae rad50 strain growth inhibition, hits give high values
Experimental: Growth inhibition of yeast strains with defined genetic alterations is measured as a screen for potential anti-cancer activity. Selected strains with alterations in DNA damage repair or cell cycle control were exposed to compounds and growth inhibition was measured relative to vehicle treated controls. The strain used in this assay is rad50

[1] = at 5.0 µM (retest, dose inferred, filed as 0.5)
[2] = at 50.0 µM (retest, dose inferred, filed as 5.0)

Compound | growth inhibition [1] | growth inhibition [2] | growth inhibition (at 50.0 µM)
Nc1ccc(SC23CC4CC(CC(C4)C2)C3)cc1 | 1% | 74% (active) | 94.1% (active)
CC1CCC2(NC1)OC1CC3[C@@H]4CC=C5C=CCC[C@]5(C)C4CC[C@]3(C)C1C2C (some centres not stated) | -16% | 97% (active) | 90.8% (active)
N#CN1CCCC(O)c2sc3ccccc3c2CC1 (configuration not stated) | 3% | 9% | 56.4%
CN(C)c1ccc(/C=N/c2nc(-c3ccccc3)cs2)cc1 | 9% | 90% (active) | 94.9% (active)
CCOc1ccc2nc(C)cc(C)c2c1 | -1% | 75% (active) | 26.6%
Cc1ccc(N2CC3CC4(C)C=CC3(C2)O4)cc1 (configuration not stated) | 6% | 8% | 76% (active)
CC(C)C1=CC[C@H]2C(=C1)CC[C@@H]1[C@]2(C)CCC[C@@]1(C)C(=O)O | -2% | 90% (active) | 79.3% (active)
N#C/C(=C\c1ccc(Cl)cc1Cl)C(N)=S | -3% | 78% (active) | 94.7% (active)
COC(=O)CSC(=S)Nc1ccc(Cl)cc1 | 3% | 92% (active) | 83.5% (active)
CCNC(=S)NC1CCCCCCCCCCC1 | 99% (active) | 100% (active) | 87.8% (active)
CC1(C)c2ccccc2-c2nc3ccccc3cc2C1Br (configuration not stated) | -1% | 29% | 37.6%
COc1cc(NCCCCCCCC2CCCCN2)c2ncccc2c1 (configuration not stated) | -1% | 95% (active) | 86.2% (active)
COc1ccc(-c2nc(C)[nH]c(=O)c2Cc2c(O)ccc3ccccc23)cc1 | 3% | 50% | 98.5% (active)
CN(C)c1ccc2c(NCCCCCCNc3ccnc4cc(N(C)C)ccc34)ccnc2c1 | 10% | 95% (active) | 84.5% (active)
